“And” between values parts separate entries of the source, which are not always exact repeats. Equal values may be shown once. The campaign covered roughly 5,500 compounds. About 2,000 (36%) were called active. Inconclusive results (about 18%) are left out. Rule as the data show it: active = normalized growth mostly below about 0.91 (no sharp cut-off); inconclusive = no clear call, values can overlap the other calls; inactive = mostly above about 0.92. This is one part of the list.
Experiment: chemical genetic growth profiling, strain panel (AID 1159580);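 also: tested at 20 µM; growth read once vehicle control cultures reached saturation at 30 °C; 1 = growth at the plate median or of vehicle wells; lower values mean less growth of the strain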
Conditions: S. cerevisiae deletion strains, growth OD

Measured: normalized growth

CCOC(=O)CCCCCCCCCCCCC1C=CCC1 (centres undefined)
0.0494 (active) and 0.992 (inactive): locus YHR030C, strain SLT2, stronger effect = lower value
active: locus YAL013W, strain DEP1, stronger effect = lower value 0.054 | locus YBR021W, strain FUR4, stronger effect = lower value 0.0914 | locus YBR229C, strain ROT2, stronger effect = lower value 0.0494 | locus YCL029C, strain bik1, stronger effect = lower value 0.067 | locus YDL035C, strain GPR1, stronger effect = lower value 0.0527 | locus YDL074C, strain BRE1, stronger effect = lower value 0.0833 | locus YDL101C, strain DUN1, stronger effect = lower value 0.0581 | locus YDL134C, strain PPH21, stronger effect = lower value 0.0502 | locus YDL185W, strain tfp1, stronger effect = lower value 0.499 | locus YDL192W, strain arf1, stronger effect = lower value 0.0606 | locus YDR101C, strain arx1, stronger effect = lower value 0.0619 | locus YDR162C, strain NBP2, stronger effect = lower value 0.0522 | locus YDR318W, strain mcm21, stronger effect = lower value 0.0614 | locus YDR388W, stronger effect = lower value 0.0583 | locus YDR392W, strain spt3, stronger effect = lower value 0.497 | locus YDR502C, strain sam2, stronger effect = lower value 0.0641 | locus YEL061C, strain CIN8, stronger effect = lower value 0.054 | locus YER110C, stronger effect = lower value 0.0827 | locus YER155C, strain BEM2 (second series), stronger effect = lower value 0.594 | locus YER155C, strain BEM2, stronger effect = lower value 0.0734 | locus YER167W, strain BCK2, stronger effect = lower value 0.0529 | locus YGL078C, strain dbp3, stronger effect = lower value 0.688 | locus YGL086W, strain mad1, stronger effect = lower value 0.0537 | locus YGL248W, strain PDE1, stronger effect = lower value 0.0488 | locus YGR078C, strain PAC10, stronger effect = lower value 0.053 | locus YGR135W, strain pre9, stronger effect = lower value 0.06 | locus YGR252W, strain gcn5, stronger effect = lower value 0.11 | locus YHR013C, strain ard1, stronger effect = lower value 0.815 | locus YHR079C, strain IRE1 (second series), stronger effect = lower value 0.0604 | locus YHR094C, strain hxt1, stronger effect = lower value 0.0651 | locus YHR129C, strain ARP1, stronger effect = lower value 0.0559 | locus YHR200W, strain rpn10, stronger effect = lower value 0.0588 | locus YIL066C, strain RNR3, stronger effect = lower value 0.0493 | locus YIL073C, strain SPO22, stronger effect = lower value 0.148 | locus YIL125W, strain kgd1, stronger effect = lower value 0.773 | locus YIR030C, strain dcg1, stronger effect = lower value 0.0637 | locus YJL134W, strain LCB3, stronger effect = lower value 0.0504 | locus YJL168C, strain set2, stronger effect = lower value 0.0586 | locus YJL187C, strain SWE1 (second series), stronger effect = lower value 0.0498 | locus YJR043C, strain POL32, stronger effect = lower value 0.0731
inactive: locus YAL021C, strain ccr4, stronger effect = lower value 1.01 | locus YAL026C, strain drs2, stronger effect = lower value 1 | locus YAL030W, strain snc1, stronger effect = lower value 0.982 | locus YBL061C, strain skt5, stronger effect = lower value 0.977 | locus YBR009C, strain hhf1, stronger effect = lower value 0.922 | locus YBR023C, strain chs3, stronger effect = lower value 0.979 | locus YBR171W, strain sec66, stronger effect = lower value 0.973 | locus YBR231C, strain swc5, stronger effect = lower value 0.978 | locus YBR279W, strain paf1, stronger effect = lower value 0.981 | locus YCL011C, strain gbp2, stronger effect = lower value 0.967 | locus YCL016C, strain dcc1, stronger effect = lower value 0.981 | locus YCL061C, strain MRC1, stronger effect = lower value 0.983 | locus YCL069W, strain vba3, stronger effect = lower value 0.981 | locus YCR088W, strain abp1, stronger effect = lower value 0.983 | locus YDL005C, strain med2, stronger effect = lower value 0.974 | locus YDL040C, strain nat1, stronger effect = lower value 0.974 | locus YDR001C, strain nth1, stronger effect = lower value 0.994 | locus YDR069C, strain doa4, stronger effect = lower value 0.958 | locus YDR137W, strain rgp1, stronger effect = lower value 0.979 | locus YDR159W, strain sac3, stronger effect = lower value 0.978 | locus YDR195W, strain ref2 1.06 | locus YDR297W, strain sur2, stronger effect = lower value 0.984 | locus YDR334W, strain swr1, stronger effect = lower value 0.976 | locus YDR335W, strain msn5, stronger effect = lower value 1 | locus YEL003W, strain gim4, stronger effect = lower value 0.969 | locus YEL037C, strain rad23, stronger effect = lower value 0.989 | locus YEL061C, strain CIN8 (second series), stronger effect = lower value 0.978 | locus YER015W, strain faa2, stronger effect = lower value 0.982 | locus YER016W, strain bim1, stronger effect = lower value 0.978 | locus YER111C, strain swi4, stronger effect = lower value 0.958 | locus YFR010W, strain ubp6, stronger effect = lower value 0.969 | locus YGL167C, strain pmr1, stronger effect = lower value 0.972 | locus YGL173C, strain kem1, stronger effect = lower value 0.96 | locus YGL227W, strain vid30, stronger effect = lower value 0.962 | locus YGL240W, strain doc1, stronger effect = lower value 0.972 | locus YGL253W, strain hxk2, stronger effect = lower value 0.998 | locus YHR027C, strain rpn1, stronger effect = lower value 0.984 | locus YHR079C, strain IRE1, stronger effect = lower value 0.983 | locus YHR142W, strain chs7, stronger effect = lower value 0.975 | locus YJL092W, strain hpr5, stronger effect = lower value 0.994 | locus YJL095W, strain BCK1 (second series), stronger effect = lower value 0.969 | locus YJL115W, strain asf1, stronger effect = lower value 0.99 | locus YJL129C, strain trk1, stronger effect = lower value 0.91 | locus YJL154C, strain vps35, stronger effect = lower value 0.997 | locus YJL164C, strain tpk1, stronger effect = lower value 0.952 | locus YJL166W, strain qcr8, stronger effect = lower value 0.942 | locus YJL187C, strain SWE1, stronger effect = lower value 0.98
0.0599 (active) and 0.989 (inactive): locus YJL095W, strain BCK1, stronger effect = lower value

From PubChem BioAssay AID1159580 (chemical genetic matrix, 2015)
